# According to PubChem BioAssay:
# Calls of active or inactive are those of the source.
# What was measured:
# [1] = system: PRMT1 (protein arginine N-methyltransferase 1); experiment: small molecules binding arginine methyltransferase PRMT1 – biochemical, small-molecule microarray, 635 nm fluorescence, primary screen (AID 1088); settings: higher = more signal;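 further: binding of Prmt1 protein to compounds spotted on small-molecule microarray slides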
# [2] = growth effects on S. cerevisiae YJM789 – YJM789 clinical isolate, OD600, 24 h, basal, primary screen (AID 1089); settings: higher = more signal, called active from +8 up or from −8 down;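 further: growth of clinical yeast isolate S. cerevisiae YJM 789 seeded 1000 cells per well; test concentration not given here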
# [3] = S. pombe growth modifiers, basal conditions – strain 972, OD600, 24 h, no modulator, primary screen (AID 1090);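 further: basal condition with compound alone and no growth modifier present; test concentration not given here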; settings: S. pombe 972 growth, higher = more signal, called active from +8 up or from −8 down
# [4] = budding yeast growth modifiers under rapamycin – strain BY4716, OD600, 96 h, primary screen (AID 1091); further: test concentration not given here; settings: S. cerevisiae BY4716 + rapamycin, higher = more signal, called active from +8 up or from −8 down
# [5] = molecular target: Torsin-1A-interacting protein 2 (Homo sapiens) (UniProt Q8NFQ8); experiment: small molecules binding lysate-expressed LULL1 – cell lysate, human LULL1 lysate, 635/667 nm fluorescence, primary screen (AID 1092); settings: small-molecule microarray, hLULL1 lysate binding, 635 nm fluorescence; higher = more signal;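 further: probe is lysate of COS7 cells overexpressing human LULL1; score merges per-feature 667 nm fluorescence with signal-to-noise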
# Sequence of Torsin-1A-interacting protein 2 (Homo sapiens) (Q8NFQ8 whole entry, looked up): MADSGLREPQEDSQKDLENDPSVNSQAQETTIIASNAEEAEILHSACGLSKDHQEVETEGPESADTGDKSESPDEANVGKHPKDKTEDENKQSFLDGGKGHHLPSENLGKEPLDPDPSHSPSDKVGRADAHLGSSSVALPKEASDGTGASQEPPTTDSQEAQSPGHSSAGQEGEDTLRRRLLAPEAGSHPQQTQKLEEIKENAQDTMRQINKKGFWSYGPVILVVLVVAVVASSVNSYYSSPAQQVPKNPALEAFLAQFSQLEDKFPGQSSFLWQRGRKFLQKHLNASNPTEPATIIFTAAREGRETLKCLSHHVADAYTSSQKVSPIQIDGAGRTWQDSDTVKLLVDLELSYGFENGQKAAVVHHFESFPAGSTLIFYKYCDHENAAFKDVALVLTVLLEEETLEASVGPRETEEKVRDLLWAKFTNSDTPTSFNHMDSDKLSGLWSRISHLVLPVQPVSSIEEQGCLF
# [6] = optical density change of DRC41 E. coli – strain DRC41, OD650, 24 h, E. coli filamentation project, primary screen (AID 1093);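 further: MC1000 strain lacking acrAB efflux and sulA so SOS filamentation is blocked; test concentration not given here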; settings: E. coli DRC41 growth, higher = more signal, called active from +8 up or from −8 down
# [7] = probe aLefty2 binding to arrayed compounds – biochemical, biotinylated probe, 635/667 nm fluorescence, primary screen (AID 1094); settings: small-molecule microarray, higher = more signal;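 further: score merges spot fluorescence near 667 nm with spot signal-to-noise ratio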
# [8] = system: Noggin (protein binding on small-molecule microarray); experiment: small molecules binding Noggin protein – biochemical, 635/667 nm fluorescence, primary screen (AID 1095); settings: 635 nm fluorescence, higher = more signal;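 further: score merges 667 nm feature fluorescence with signal to noise over triplicate slides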
# [9] = molecular target: Neurogenic locus notch homolog protein 3 (Homo sapiens) (UniProt Q9UM47); experiment: small molecules binding NOTCH3 protein – biochemical, 635/667 nm fluorescence, primary screen (AID 1096); settings: small-molecule microarray, 635 nm fluorescence, higher = more signal
# Sequence of Neurogenic locus notch homolog protein 3 (Homo sapiens) (Q9UM47 whole entry, looked up): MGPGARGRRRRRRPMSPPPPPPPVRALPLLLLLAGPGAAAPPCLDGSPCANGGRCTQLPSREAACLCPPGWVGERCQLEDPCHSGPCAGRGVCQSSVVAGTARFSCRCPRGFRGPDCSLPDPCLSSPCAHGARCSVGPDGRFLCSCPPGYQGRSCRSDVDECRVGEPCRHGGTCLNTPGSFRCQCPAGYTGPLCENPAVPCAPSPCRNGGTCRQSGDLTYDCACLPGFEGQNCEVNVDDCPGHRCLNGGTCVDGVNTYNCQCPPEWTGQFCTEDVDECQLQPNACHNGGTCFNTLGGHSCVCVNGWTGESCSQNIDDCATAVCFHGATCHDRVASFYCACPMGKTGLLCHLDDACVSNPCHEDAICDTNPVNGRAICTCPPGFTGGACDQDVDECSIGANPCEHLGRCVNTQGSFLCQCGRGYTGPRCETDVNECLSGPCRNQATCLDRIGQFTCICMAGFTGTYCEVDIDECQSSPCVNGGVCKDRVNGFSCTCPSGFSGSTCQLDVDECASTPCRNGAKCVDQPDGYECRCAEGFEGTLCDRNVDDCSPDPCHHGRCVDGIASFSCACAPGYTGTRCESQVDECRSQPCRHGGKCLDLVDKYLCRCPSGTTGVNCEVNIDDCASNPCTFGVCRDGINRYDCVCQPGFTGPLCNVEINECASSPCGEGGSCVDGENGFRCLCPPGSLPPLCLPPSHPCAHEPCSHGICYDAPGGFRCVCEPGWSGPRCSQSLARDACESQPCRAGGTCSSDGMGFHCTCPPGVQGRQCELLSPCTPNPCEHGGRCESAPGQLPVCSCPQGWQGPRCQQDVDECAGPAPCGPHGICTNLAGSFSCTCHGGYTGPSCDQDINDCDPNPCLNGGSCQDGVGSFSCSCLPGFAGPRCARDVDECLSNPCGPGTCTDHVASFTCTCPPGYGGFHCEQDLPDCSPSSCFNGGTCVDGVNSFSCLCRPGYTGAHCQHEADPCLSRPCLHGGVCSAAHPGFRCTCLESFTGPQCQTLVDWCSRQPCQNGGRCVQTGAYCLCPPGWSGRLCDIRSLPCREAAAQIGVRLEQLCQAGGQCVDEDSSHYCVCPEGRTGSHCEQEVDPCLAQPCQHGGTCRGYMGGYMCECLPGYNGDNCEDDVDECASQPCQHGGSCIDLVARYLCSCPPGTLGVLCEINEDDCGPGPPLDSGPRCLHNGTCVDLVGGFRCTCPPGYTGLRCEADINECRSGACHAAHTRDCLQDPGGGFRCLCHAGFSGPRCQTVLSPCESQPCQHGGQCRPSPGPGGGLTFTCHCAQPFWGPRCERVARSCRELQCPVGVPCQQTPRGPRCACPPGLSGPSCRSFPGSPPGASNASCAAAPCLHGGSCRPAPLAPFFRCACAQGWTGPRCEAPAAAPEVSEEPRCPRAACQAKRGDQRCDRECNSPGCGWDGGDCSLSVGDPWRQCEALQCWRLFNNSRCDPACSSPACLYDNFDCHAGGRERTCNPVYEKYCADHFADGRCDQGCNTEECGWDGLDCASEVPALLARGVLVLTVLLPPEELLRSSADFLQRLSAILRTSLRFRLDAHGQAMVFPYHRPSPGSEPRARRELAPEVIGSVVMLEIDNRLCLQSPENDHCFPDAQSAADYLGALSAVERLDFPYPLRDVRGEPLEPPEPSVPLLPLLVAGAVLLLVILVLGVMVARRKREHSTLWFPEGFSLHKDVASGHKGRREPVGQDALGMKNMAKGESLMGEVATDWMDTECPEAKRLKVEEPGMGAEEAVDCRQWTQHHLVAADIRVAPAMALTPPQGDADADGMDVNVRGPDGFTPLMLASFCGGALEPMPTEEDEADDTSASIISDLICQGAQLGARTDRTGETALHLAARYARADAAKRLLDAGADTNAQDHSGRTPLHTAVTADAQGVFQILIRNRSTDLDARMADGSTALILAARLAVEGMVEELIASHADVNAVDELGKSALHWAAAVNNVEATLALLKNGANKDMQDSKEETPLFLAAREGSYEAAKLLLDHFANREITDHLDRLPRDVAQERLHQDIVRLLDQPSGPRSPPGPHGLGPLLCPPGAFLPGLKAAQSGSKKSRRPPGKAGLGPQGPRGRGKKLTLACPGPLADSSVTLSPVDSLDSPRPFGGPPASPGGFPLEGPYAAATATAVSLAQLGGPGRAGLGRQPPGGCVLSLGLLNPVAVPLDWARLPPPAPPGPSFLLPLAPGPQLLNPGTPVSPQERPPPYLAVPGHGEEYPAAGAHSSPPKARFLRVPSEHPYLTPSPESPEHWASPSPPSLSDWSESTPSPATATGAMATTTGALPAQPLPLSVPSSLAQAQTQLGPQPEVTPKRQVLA
# [10] = probe aEGFR binding to arrayed compounds – biochemical, biotinylated probe, 635/667 nm fluorescence, primary screen (AID 1097); settings: small-molecule microarray, higher = more signal;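 further: probe is a biotinylated anti-EGFR antibody binding compounds printed on slides; score combines fluorescence near 667 nm and signal to noise of each spot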
Compound,composite z-score [1],z-score [2],z-score [3],z-score [4],composite z-score [5],z-score [6],composite z-score [7],composite z-score [8],composite z-score [9],composite z-score [10]
[N-]=[N+]=Nc1ccccc1[C@H]1OC(c2ccc(OCCCO)cc2)=N[C@@]1(CCS(=O)(=O)c1ccccc1)C(=O)NCC(O)CO (stereo not given in full),0.976,-0.733 (inactive),-0.213 (inactive),0.803 (inactive),3.64,-0.168 (inactive),0.207,0.108,0.244,-0.111
CC(C)C(=C=CC[C@H](O)c1ccc(OCCO)cc1)CCO,1.55,-1.83 (inactive),-1.27 (inactive),-0.768 (inactive),2.22,-0.327 (inactive),-0.0113,1.37,-0.0409,-0.12
C=C[C@H](CO[Si](CC)(CC)CC)N(Cc1ccc(OC(C)=O)c(OC)c1)S(=O)(=O)c1ccc(Br)cc1,0.87,-1.77 (inactive),-1.01 (inactive),0.196 (inactive),1.6,0.415 (inactive),0.476,-0.0715,-0.334,0.0819
CN1C(=O)C2C=CC(C(O)c3ccc([N+](=O)[O-])cc3)N(N3CCCCC3)C2C1=O (stereo not given),0.957,0.462 (inactive),0.647 (inactive),0.19 (inactive),2.69,-1.74 (inactive),0.347,-0.245,1.07,0.161
COCCOC(=O)N1C(=O)[C@@]2(c3cc(C#CCCO)ccc31)[C@H](C(N)=O)[C@H]1C(=O)O[C@H](c3ccccc3)[C@H](c3ccccc3)N1[C@@H]2c1ccc(O)cc1,-0.101,0.0223 (inactive),-0.0181 (inactive),-0.535 (inactive),0.877,-0.844 (inactive),-0.159,-0.248,-0.589,-0.202
O=C1C2C=CC(C(O)c3cc(C(F)(F)F)cc(C(F)(F)F)c3)N(n3cnnc3)C2C(=O)N1Cc1ccccc1 (stereo not given),0.369,-0.572 (inactive),0.685 (inactive),-0.384 (inactive),2.5,0.0068 (inactive),-0.191,-0.267,0.679,-0.139
C[N+](C)(C)CCCCNC(=O)[C@H]1C[C@H]2C(=O)N3CCC[C@H]3C(=O)N2[C@H]1c1cccc(OCCO)c1,0.0394,0.573 (inactive),-0.0177 (inactive),-1.09 (inactive),0.889,0.51 (inactive),0.0459,1.52,0.0378,-0.185
C=C(COC)/C(=C/C[C@@H](OC(=O)c1ccncc1)c1ccc(CO)o1)c1cc(C(=O)OC)ccc1OC,1.53,0.102 (inactive),-0.262 (inactive),-0.127 (inactive),2,0.564 (inactive),-0.178,1.68,1.07,0.0878
C=CCN1C(=O)[C@@]2(Cc3ccccc31)N=C(c1ccc(OCCCO)cc1)O[C@H]2c1ccccc1,1.54,-1.95 (inactive),-6.68 (inactive),2.77 (inactive),3.12,1.44 (inactive),0.352,0.638,1.11,0.122
COc1cc2c(cc1O)C(C1CC1)N(Cc1sc3ccccc3c1Cl)CC2 (stereo not given),0.641,-26 (active),-20 (active),-1.46 (inactive),3.15,-0.587 (inactive),-0.0468,-0.181,0.579,-0.149
C=C(COC)/C(=C/C[C@H](OC(C)=O)c1ccc(CO)o1)c1cc(C(=O)OC)ccc1OC,0.404,0.517 (inactive),-0.131 (inactive),0.0604 (inactive),1.67,0.796 (inactive),-0.142,0.493,0.217,-0.284
COC(=O)[C@@]1(Cc2ccc(OC)cc2)[C@H]2c3cc(C(=O)N4CCCC4)n(CCN4CNCC4=O)c3C[C@H]2CN1C(=O)c1ccccc1,-0.871,0.503 (inactive),0.706 (inactive),0.429 (inactive),3.77,-0.977 (inactive),1.42,-0.364,0.293,1.15
CN(C)C(=O)[C@@]1(CCS(=O)(=O)c2ccccc2)COC(c2ccc(OCCCO)cc2)=N1,0.494,-0.126 (inactive),1.45 (inactive),0.546 (inactive),3.63,0.199 (inactive),-0.0258,-0.252,-0.136,0.36
CC(C)[Si]1(C(C)C)O[C@@H](c2ccccc2)c2cc(-c3ccc(-c4ccc(Cl)c(Cl)c4)o3)nc(-c3ccccc3)c21,0.985,-0.585 (inactive),-0.764 (inactive),0.167 (inactive),1.22,-1.22 (inactive),-0.0809,-0.262,0.123,-0.108
